Source: PubChem BioAssay (National Center for Advancing Translational Sciences (NCATS))
Sampled rows, rich in hits. Any-hit rate of the full collection: about 1.3%.
EPAC1 ag: qHTS for Agonist of cAMP-regulated guanine nucleotide exchange factor 3 (EPAC1): primary screen. EPAC1 agonist qHTS, biochemical assay; response scale: 100% = response to 6.5 mM cAMP. 0.073% of 360,000 active. Rap guanine nucleotide exchange factor 3 (Homo sapiens), O95398. Potency, µM (highest dose often 154 µM), inactives show at the top dose activation, actives largely listed as activators; further: nearly all actives have a fitted effect of over 60% in size
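EPAC1 100 nM, Rap1B–BODIPY-GDP 250 nM, unlabeled GDP 50 uM; compound titration; 5 min RT; kinetic read ex480/em540 at 5-min intervals ×30 min; data normalized to 6.5 mM cAMP agonist control.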
EPAC2 agonist: qHTS for Agonist of cAMP-regulated guanine nucleotide exchange factor 4 (EPAC2): primary screen | EPAC2 activation, biochemical qHTS; response scale: 100% = 6.5 mM cAMP response | Potency, µM (top dose mostly 154 µM), inactives show at the highest dose activation, most hits filed as activators | 0.079% of 360,000 active; further: nearly all actives have a fitted effect of over 50% in size
Target sequence (Q8WZA2 whole entry, looked up): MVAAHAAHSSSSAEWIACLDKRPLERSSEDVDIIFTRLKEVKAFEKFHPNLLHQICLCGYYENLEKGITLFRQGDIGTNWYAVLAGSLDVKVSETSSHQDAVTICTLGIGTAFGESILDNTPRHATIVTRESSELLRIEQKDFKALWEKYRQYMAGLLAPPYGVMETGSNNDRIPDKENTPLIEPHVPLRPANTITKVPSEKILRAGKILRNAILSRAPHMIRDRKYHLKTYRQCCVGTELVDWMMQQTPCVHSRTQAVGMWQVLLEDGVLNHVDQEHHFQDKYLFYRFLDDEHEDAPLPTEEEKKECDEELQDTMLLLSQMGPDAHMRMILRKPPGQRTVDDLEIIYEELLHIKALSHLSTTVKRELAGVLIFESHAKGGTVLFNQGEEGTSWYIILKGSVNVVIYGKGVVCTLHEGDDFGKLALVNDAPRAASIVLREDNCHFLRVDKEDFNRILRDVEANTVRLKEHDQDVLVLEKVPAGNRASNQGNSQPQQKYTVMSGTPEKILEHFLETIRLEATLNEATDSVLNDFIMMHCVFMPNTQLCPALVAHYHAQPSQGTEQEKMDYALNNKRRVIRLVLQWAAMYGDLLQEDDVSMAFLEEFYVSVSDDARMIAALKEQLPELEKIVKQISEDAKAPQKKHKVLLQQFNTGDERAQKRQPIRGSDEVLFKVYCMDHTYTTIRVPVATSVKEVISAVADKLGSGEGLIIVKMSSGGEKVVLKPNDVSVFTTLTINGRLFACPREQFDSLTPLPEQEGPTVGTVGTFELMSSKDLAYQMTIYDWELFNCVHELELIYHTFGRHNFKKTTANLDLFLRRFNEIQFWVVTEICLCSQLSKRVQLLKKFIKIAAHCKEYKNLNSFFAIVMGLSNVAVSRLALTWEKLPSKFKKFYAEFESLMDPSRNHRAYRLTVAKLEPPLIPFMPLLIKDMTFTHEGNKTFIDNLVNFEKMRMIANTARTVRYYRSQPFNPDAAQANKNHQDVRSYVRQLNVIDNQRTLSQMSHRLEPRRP
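EPAC2 (100 nM) mixed with Rap1B loaded with BODIPY-GDP (250 nM) plus 50 uM unlabeled GDP; compounds pinned in, 5 min RT, then read every 5 min for 30 min (ex 480, em 540 nm). Normalized to cAMP control.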
EPAC2 antag: qHTS for Antagonist of cAMP-regulated guanine nucleotide exchange factor 2 (EPAC2): primary screen. 0.18% of 360,000 active. Rap guanine nucleotide exchange factor 4 (Homo sapiens), Q8WZA2. Potency, µM (series often up to 114 µM), inactives show at the top dose activity, negative = inhibition, hits mostly inhibitors. EPAC2 GEF exchange of Rap1B-BODIPY-GDP, fluorescence; further: on the % scale 0 is the no-effect control and ±100 the full control effect; nearly all actives have a fitted effect of over 45% in size
EPAC1 antag: qHTS for Antagonist of cAMP-regulated guanine nucleotide exchange factor 3 (EPAC1): primary screen; Rap guanine nucleotide exchange factor 3 (Homo sapiens), O95398; EPAC1 GEF assay, Rap1b-BODIPY-GDP exchange fluorescence; Potency, µM (highest dose often 115 µM), for inactives: top-dose activity change, negative = inhibition, usual class: inhibitors; 0.14% of 360,000 active;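 further: plate controls were vehicle for no effect and positive control for full effect; nearly all actives have a fitted effect of over 50% in size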
RGS4 inhibitor: Inhibitors of Regulator of G Protein Signaling (RGS) 4: qHTS | Transcreener GDP fluorescence polarization, RGS4-accelerated GTP hydrolysis | Regulator of G-protein signaling 4 (Homo sapiens), P49798 | 0.039% of 390,000 active | Potency, µM (highest dose often 114 µM), for inactives: top-dose activity change, negative = inhibition, hits mostly inhibitors; further: on the % scale 0 is the no-effect control and ±100 the full control effect; nearly all actives have a fitted effect of over 75% in size
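MLSMR compounds (23 nl, pin-transferred) preincubated 10 min at room temperature with a 500nM (2x) first reagent, then RGS4 at 900nM (2x) plus Transcreener GDP mix added; fluorescence polarization (620/688 nm) read before and after 90 min at 30 °C.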
BRCA1 expr up: qHTS Assay to Identify Small Molecule Activators of BRCA1 Expression. MCF7-BRCA1-FFLuc reporter, luminescence, 48 h; response scale: scaled: vehicle 0%, 10 µM genistein 100%. Potency, µM (top dose mostly 46.1 µM), without a hit: at the top dose activation, hits mostly activators. 1.1% of 380,000 active. AID 624202, 2012; further: nearly all actives have a fitted effect of over 80% in size
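Quantitative HTS in MCF7 cells stably reporting BRCA1 expression via firefly luciferase. Compound treatment lasts 48 h at 37 °C in phenol-red free MEM. Activation is expressed relative to genistein at 10 microM and DMSO.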
Starred values were filed as active, the others as inactive; i = inactive; ? = inconclusive; . = no result given; [ ] = remark or other dose. The call rests on the fitted dose curve; in most records, active means well fitted curve in the direction sought with a large enough effect; inconclusive means small, poorly fitted or top-dose-only effect, or another doubt; inactive means no such curve, though single readings can be large; an effect the other way counts as inactive or inconclusive. Potency means the concentration at half of the fitted maximal effect.

SMILES	EPAC1 ag	EPAC2 agonist	EPAC2 antag	EPAC1 antag	RGS4 inhibitor	BRCA1 expr up
CC1Cc2nc(SCC(=O)Nc3ccc4c(c3)OCO4)n(Cc3ccccc3)c(=O)c2S1 (configuration not stated)	4%	2%	3%	-4%	2%	11µM*
O=C(/C=C/c1ccc2ccccc2c1)c1ccoc1	-12%	5%	0%	-19%	25%	13µM*
COc1ccc(C2=Nn3c(nnc3-c3ccco3)SC2)cc1	-6%	-2%	5%	9%	-21%	-88%
CS(=O)(=O)Nc1ccc(C2=NN(S(C)(=O)=O)C(c3ccc4c(c3)OCO4)C2)cc1 (configuration not stated)	13%	10%	-1%	-5%	3%	4.5µM*
CN(C)S(=O)(=O)c1ccc(C(=O)NCCOc2ccccc2)cc1	-5%	1%	5%	8%	2%	100%
O=C(NCCCc1ccccc1)c1ccc(F)cc1	-5%	-3%	8%	-10%	-28%	7.1µM*
COc1ccc(S(=O)(=O)N2CCC[C@H]2C(=O)N2CCC[C@H]2C(=O)NCc2ccccc2)cc1C	-10%	1%	47µM*	20%	.	-8%
CCN1CCN(C2=CC3=CC(=C(C#N)C#N)CCC3CC2)CC1 (configuration not stated)	50µM*	25µM*	434%	455%	-1%	-25%
Cc1cccc2c(=O)c(C(=O)NCc3cccs3)c[nH]c12	1%	0%	-1%	7%	2%	13µM*
COc1cc(NC(=O)c2ccc(F)cc2)ccc1NC(=O)c1cc2ccccc2o1	-7%	0%	-8%	19%	-5%	0%
O=C(O)CCSC(=S)N1CCOCC1	-5%	3%	-2%	-18%	12%[11.4 µM]	0%
O=C(CSc1ccccn1)Nc1ccc2c(c1)OCO2	2%	-3%	1%	-3%	-17%	72%
O=C(O)c1cc(N/N=C/c2ccc(-c3ccccc3)cc2)ccc1Cl	1%	-4%	-24%	?	?	?
CC1(C(=O)NS(=O)(=O)c2ccc3c(c2)CCO3)CCN1C(=O)C1(c2ccc(Cl)cc2)CCC1 (configuration not stated)	-5%	8%	?	50µM*	.	5%
COc1cccc(CNC(=O)[C@@H]2CCCN2C(=O)[C@@H]2CCCN2C(=O)c2cccc(Cl)c2)c1	-12%	1%	6%	-6%	.	8%
COc1cccc(CNc2nc3nc(C)c(Cl)c(C)n3n2)c1	8%	11%	5%	-1%	-7%	11µM*
Cc1nc2ccc(NC(=O)CCC3CCCC3)cc2s1	3%	10%	-9%	-23%	-1%	11µM*
O=c1c(O)c(-c2cc(O)c(O)c(O)c2)oc2cc(O)cc(O)c12	-26%	8%	8.9µM*	16µM*	?	-10%
Cc1ccc(/C=C/C(=O)Nc2ccc(N(C)C)cc2)o1	-2%	7%	-2%	2%	-19%	4µM*
O=C(OCCN1C(=O)c2cccc3c(N4CCOCC4)ccc(c23)C1=O)c1ccc(Cl)cc1Cl	?	4%	180%	76%	-5%	-73%
Cc1cccc(NC(=O)c2ccc3ccccc3n2)c1C	-3%	16%	-1%	-10%	-1%[11.4 µM]	33%
O=C(Cc1ccc(Br)cc1)N1CCc2ccccc2C1	2%	8%	-8%	-14%	-8%	10µM*
COc1ccc(NC(=S)NC(=O)c2ccccc2Cl)cc1	-3%	7%	-10%[57.1 µM]	-3%	?	13µM*
COc1cccc(/C=C/C(=O)Oc2ccc(C(=O)c3ccc(F)cc3)cc2)c1	10%	3%	-21%	7%	17%	10%
O=C(Nc1ccc(NC(=O)c2cccs2)cc1)c1cccs1	-2%	1%	2%	-8%	-13%	24%
SMILES	EPAC1 ag	EPAC2 agonist	EPAC2 antag	EPAC1 antag	RGS4 inhibitor	BRCA1 expr up
O=C(Nc1ccccc1F)c1ccn[nH]1	10%	9%	7%	-23%	19%	13%
COc1ccc(/C=C/C2=NC(=C\N(C)C)/C(=O)O2)cc1	0%	-4%	-3%	-24%	-9%	?
COc1cccc(NC(=O)N2CCc3ccccc3C2)c1	9%	-1%	-5%	-28%	-19%	11µM*
Cc1cc(N2CCOCC2)nc2ccc(Cl)cc12	7%	1%	-6%	-9%	4%	7.9µM*
Clc1ccc(-n2nnc(-c3cccnc3Cl)n2)cn1	-4%	-2%	7%	-19%	-17%	85%
O=C(N/N=C/c1c[nH]c2ccccc12)c1ccc(O)c(O)c1	0%	7%	0%	?	-1%	-20%
CCOc1cccc(-c2nc3cc(C)ccc3o2)c1	6%	9%	-4%	-9%	29%	54%
CCCCOc1ccc(C(=S)N2CCC(C(N)=O)CC2)cc1	2%	1%	2%	-7%	2%	4µM*
C=CCN1C(=O)/C(=C/C=C2/N(CC)c3ccc(S(=O)(=O)N(C)C)cc3N2CC)SC1=S	100µM*	100µM*	-1%	10%	18%[56.9 µM]	3%
Cc1cc(/C=C2/NC(=O)N(c3ccccc3)C2=O)c(C)n1-c1cccnc1	2%	7%	-2%	-3%	-6%	1.3µM*
CC1CCCN(c2ccc(C(=O)NCc3ccccc3)cn2)C1 (configuration not stated)	4%	11%	-9%	-24%	-7%	6.3µM*
O=C(Cc1cccs1)Nc1ccc(-c2nnc(-c3ccccc3)o2)cc1	2%	4%	1%	-1%	-12%	-15%
Cc1ccc(CNC(=O)C(=O)NCC2OCCCN2S(=O)(=O)c2ccc(F)cc2)cc1 (configuration not stated)	-4%	7%	-9%	3%	18%	-2%
O=C(NC1CCCC1)c1ccc(Cl)c(S(=O)(=O)N2CCOCC2)c1	5%	3%	4%	5%	-8%	0%
CCOC(=O)CSc1nc2sc3c(c2c(=O)n1-c1ccccc1)CCC(C(C)(C)C)C3 (configuration not stated)	.	.	.	.	3%	5%
COc1ccc(CNc2nc3ccccc3n2C)c(O)c1	-4%	13%	-6%	0%	-18%	1.6µM*
O=C(CSc1ccccn1)c1ccc2c(c1)OCO2	4%	4%	10%	8%	-33%	7.1µM*
